A selection: hits, their analogues and other compounds. The true share with any hit is near 19%.
HT1080-NT tox = kills 2HG-producing HT-1080-NT fibrosarcoma cells | HT-1080-NT fibrosarcoma viability, CellTiter-Glo ATP luminescence, 48 h | Potency, µM (top dose mostly 46.1 µM), for inactives: top-dose activity, negative = less viability, hits mostly cytotoxic | 1.6% of 360,000 active | AID 686970;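 also: NT is the 2HG producing partner of a matched IDH1 knockdown line; potency is read from the fitted curve at half-maximal effect; 0% = DMSO-treated cells and -100% = media-only wells without cells; nearly all actives have a fitted effect of over 55% in size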
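Read-out is CellTiter-Glo luminescence after 10 minutes at room temperature, following 48 hours' compound treatment of HT-1080-NT cells (750 cells/well, RPMI, 5% FBS, 37 degrees C).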
TDP1 cell CPT = growth inhibition of DT40 Tdp1-/-;hTDP1 cells with camptothecin (screen for TDP1 inhibitors). chicken DT40 Tdp1-/-;hTDP1 cells + 20 nM CPT, ATP luminescence, 48 h. AID 686979. 12% of 420,000 active. Potency, µM (top dose mostly 46.2 µM), inactives show top-dose activity change, negative = growth inhibition, hits mostly inhibitors; also: potency is read from the fitted curve at half-maximal effect; nearly all actives have a fitted effect of over 55% in size
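Chicken DT40 Tdp1-/- cells stably complemented with human TDP1 were seeded at 400 cells/well in medium containing 20 nM camptothecin, exposed to pin-transferred compounds, and grown at 37 °C for at least 48 hr. Viability was read as ATP luminescence.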
IL1B secr inh = blocks inflammasome-driven IL-1 beta release | 4.7% of 360,000 active | activity change, % at 57.5 µM | THP-1 LPS/ATP IL-1B secretion, AlphaLISA, 16 h; stronger effect = lower value; in the data active = activity change below about -50%; inconclusive = mostly about -30% to -49%
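Secreted IL-1B measured by AlphaLISA bead assay after 16 h compound exposure of THP-1 cells; compounds (final up to 57.5 uM) added 1 h before LPS (250 ng/mL) and ATP (1.25 mM) stimulation; lower signal means less secretion.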
ELG1 DNA repair = blocks ELG1-dependent DNA repair in HEK293T cells. Potency, µM (highest dose often 46.1 µM), without a hit: at the top dose activity change, negative = inhibition, most hits filed as inhibitors. 2.3% of 330,000 active. HEK293T ELG1-luciferase reporter, luminescence, 16 h; DNA damage induced by 5-fluorouridine; also: potency is read from the fitted curve at half-maximal effect; nearly all actives have a fitted effect of over 55% in size
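In this reporter screen, reduction of luminescence relative to DMSO vehicle indicated activity. Compounds and 5-fluorouridine were added together to 2,000 cells per well, incubated for 16 hr at 37 °C, then developed with ONE-Glo.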
DT40 TDP1 no CPT = qHTS for Inhibitors of human tyrosyl-DNA phosphodiesterase 1 (TDP1): qHTS in cells in absence of CPT; DT40 Tdp1-/- hTDP1 cells, no CPT, ATP luminescence, 48 h; Potency, µM (doses to about 46.2 µM), for inactives: top-dose activity change, negative = growth inhibition, hits mostly inhibitors; 15% of 420,000 active; AID 686978, 2013; also: potency is read from the fitted curve at half-maximal effect; nearly all actives have a fitted effect of over 55% in size
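Camptothecin absent (DMSO only). Human TDP1-complemented DT40 knockout cells, 400 cells/well, 37 °C for minimum 48 hr; ATP measured via CellTiter-Glo, 30 min dark incubation, luminescence.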
HT1080 IDH1KD tx = HT-1080 IDH1 knockdown cell toxicity (counter line); HT-1080 IDH1 knockdown viability, ATP luminescence, 48 h; Potency, µM (doses to about 46.1 µM), for inactives: at the highest dose activity, negative = toxicity, actives largely listed as cytotoxic; 2% of 360,000 active;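 also: potency is read from the fitted curve at half-maximal effect; 0% = DMSO wells and -100% = cell-free medium wells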
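Knockdown cells (IDH1KD HT-1080) received compounds 2 h after plating at 750 cells/well and were kept 48 h at 37 °C in 5% FBS RPMI. A CellTiter-Glo luminescence read gave % activity for curve fitting.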
An asterisk follows results filed as active; ? = inconclusive; . = no result shown; [ ] = dose if it differs, or a comment. Unless noted, calls follow the shape of the dose curve; as a rule, active = well fitted curve in the direction sought with a large enough effect; inconclusive = small, poorly fitted or top-dose-only effect, or another doubt; inactive = no such curve, though single readings can be large; an effect the other way counts as inactive or inconclusive. Unless noted, % is scaled to controls: 0 for no effect and ±100 for the full control effect.

SMILES | HT1080-NT tox | TDP1 cell CPT | IL1B secr inh | ELG1 DNA repair | DT40 TDP1 no CPT | HT1080 IDH1KD tx
C=CCc1ccccc1OCCn1nnc2ccccc21 | -7% | ? | 50 | -12% | 23µM* | 2%
NC(=O)CC[C@H](NC(=O)c1ccc(Cl)cc1)C(=O)NNC(=O)COc1cccc(Br)c1 | 6% | 4% | -8 | -3% | -18% | 5%
Cc1ccc(-c2cc(C(=O)N/N=C/c3ccccc3O)n[nH]2)o1 | ? | 5.2µM* | 84 | 19% | 5.2µM* | ?
CC(O)(c1ccccc1)c1ccc2ccccc2n1 (stereo not given) | 9% | -2% | 0 | . | -7% | -1%
O=C(C1COc2ccccc2O1)N1CCN(c2nc3c(F)cccc3s2)CC1 (stereo not given) | . | ? | . | . | 23µM* | .
COc1ccc(OC)c(Nc2nc(-c3sc(NC(=O)CC(C)C)nc3C)cs2)c1 | -16% | 15µM* | 2 | ? | 16µM* | ?
CCC1CCc2sc(C(=O)NCC3CCCO3)cc2C1 (stereo not given) | -1% | ? | -17 | ? | 18µM* | 20%
CCCCC1CC(CSC(=N)N)OC1=O (stereo not given) | 26% | ? | -13 | -27% | ? | 22%
O=C(/C=C/c1ccccc1)NC(NC(=S)Nc1ccc(Cl)cc1)C(Cl)(Cl)Cl (stereo not given) | ? | 16µM* | ? | -16% | 5.2µM* | 18µM*
COc1ccc(Cc2nnc(NC(=O)c3cc(OC)c(OC)c(OC)c3)s2)cc1 | ? | ? | 0 | -10% | ? | ?
CCc1nnc(NS(=O)(=O)c2ccc(NC(=O)c3ccc([N+](=O)[O-])s3)cc2)s1 | ? | -7% | -6 | . | -5% | -15%
CCC(=O)NC(c1ccco1)c1cc(Cl)c2cccnc2c1OC (stereo not given) | . | . | . | 2% | . | .
CC1CN(C(=O)Nc2ccc(C(=O)NCc3ccccc3F)cc2)c2ccccc2S1 (stereo not given) | . | 23µM* | . | . | 15µM* | .
Clc1cccc(Cl)c1Cn1cnc2c(N3CCCCCC3)ncnc21 | -6% | 18µM* | -74* | ? | 10µM* | -4%
COc1ccc(-c2sc3cc(OC)ccc3c2-c2ccc(OCCN3CCOCC3)cc2)cc1 | ? | ? | 6 | -17% | ? | -23%
Cc1ccc(NC(=O)c2cc3ccccc3o2)cc1Cl | -12% | ? | -52* | ? | ? | -17%
CCOC(=O)CNc1c(-c2ccc(F)cc2)nc2cnccn12 | 1% | -2% | 8 | 8% | -7% | -1%
CCc1ccccc1N1CC(c2nc3ccccc3n2CC(C)C)CC1=O (stereo not given) | . | 15µM* | . | . | 21µM* | .
Cc1ccc(NC(=O)CCCn2nc(C)c3sc4ccccc4c3c2=O)c(Cl)c1 | . | 8% | . | . | -4% | .
CC(=O)Nc1cccc(NC(=O)c2cc3c(=O)n4cccc(C)c4nc3n2C)c1 | . | -29% | . | . | ? | .
COC(=O)C1=CN(c2ccc(Oc3ccccc3)cc2)C(N)=C(C#N)C1c1ccc(-c2ccccc2)cc1 (stereo not given) | -2% | ? | -11 | . | ? | 6%
Cc1ccc(NC(=O)CSc2cn(CC(=O)N3CCCCCC3)c3ccccc23)cc1 | . | -23% | . | . | ? | .
COc1ccc(C2C(C#N)=C(N)N(c3cccnc3)C3=C2C(=O)CCC3)cc1Cn1cc([N+](=O)[O-])cn1 (stereo not given) | ? | -17% | -12 | -16% | -23% | -14%
O=C(Nc1nccs1)c1nc(-c2ccccc2)n(-c2ccccc2)n1 | 0% | ? | 11 | ? | ? | 1%
c1ccc2c(c1)OCCOCCOCCOCCOCCOc1ccccc1OCCOCCOCCO2 | ? | 8.2µM* | -73* | ? | 15µM* | ?
SMILES | HT1080-NT tox | TDP1 cell CPT | IL1B secr inh | ELG1 DNA repair | DT40 TDP1 no CPT | HT1080 IDH1KD tx
CCCCSc1ccc2nc(-c3ccc(C#N)cc3)cn2c1 | -26% | ? | -3 | ? | ? | -25%
O=C(CCc1ccccc1)OCC(=O)c1cccc([N+](=O)[O-])c1 | -3% | -5% | 9 | -4% | -15% | 0%
CN(C)Cc1cc(C(F)(F)F)ccc1C(O)(c1ccccc1)c1ccccc1 | -15% | ? | -75* | . | ? | -2%
CCOC(=O)C1=C[C@@H](CC)N(S(=O)(=O)c2ccc(C)cc2)[C@H]1c1cccc(Cl)c1 | -8% | ? | 2 | . | 21µM* | ?
CCOC(=O)C(Cc1c[nH]c2cc([N+](=O)[O-])ccc12)(NC(C)=O)C(=O)OCC | 3% | -26% | 4 | . | -20% | -8%
O=C(NC1CCCCC1)C(=S)N1CCOCC1 | -3% | -4% | 4 | 22% | 16% | 25%
Cc1ccc2nc(/C(C#N)=C\c3ccc(N4CCOCC4)o3)[nH]c2c1 | -2% | 13µM* | -12 | ? | 21µM* | 0%
O=C(OCc1cc(=O)n2nc(-c3cccs3)sc2n1)c1cccc(F)c1 | . | -16% | . | . | -24% | .
CC(=O)NCCNc1nc2cc(-c3ccccc3)sc2c(=O)n1C | -9% | ? | 49 | . | ? | -13%
CCOC(=O)c1cc2cc(OC)ccc2[nH]1 | -5% | ? | -3 | ? | ? | -9%
O=C(NNC(=S)Nc1ccccc1)c1ccccc1[N+](=O)[O-] | 16% | 8% | -73* | -14% | -27% | 12%
COc1ccc(C(CC(=O)N2CCCCC2)c2c(OC)cc(OC)c3ccc(=O)oc23)cc1 (stereo not given) | -1% | 21µM* | -18 | 18% | ? | 7%
COc1ccc(CNC(=O)COc2cc(O)c3c(c2)OC(C)(C)CC3=O)cc1 | 4% | 33µM* | -7 | -6% | 0.82µM* | 0%
